The values below come from PubChem BioAssay (NCATS).

Several values for one entry are separate records, joined by “and”; a condition that tells them apart may be missing. Identical values can stand only once. Inconclusive results are not listed. Activity calls are given as the source filed them. Calls come from the whole dose curve; as a rule, active = well fitted curve in the direction sought with a large enough effect; inconclusive = small, poorly fitted or top-dose-only effect, or another doubt; inactive = no such curve, though single readings can be large; an effect the other way counts as inactive or inconclusive.

Assay [1] has as its target Cytochrome P450 3A7 (Homo sapiens) (UniProt P24462). Put plainly: Cytochrome P450 family 3 subfamily A member 7 (CYP3A7) small molecule antagonists: luciferase biochemical qHTS assay (AID 1963596). Note: nearly all actives have a fitted effect of over 40% in size. A digest of the protocol: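 Biochemical CYP3A7 activity measured with P450-Glo system: luciferin formed from proluciferin substrate in NADPH-driven reaction (1 h, room temperature) after 10 min compound preincubation. Signal in relative luminescence units.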
For orientation: In qHTS, concentration-response curves come from the screen itself.

Assay [2] can be described thus: Viability qHTS for spleen associated tyrosine kinase inhibitor (SYKi) naive MV4-11 cells (AID 1963823). Note: nearly all actives have a fitted effect of over 40% in size. Note: potency is the fitted concentration of half-maximal effect. A digest of the protocol: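 Cells: MV4-11, SYK inhibitor naive, 500 per well. Treatment: library compounds, 72 hr, 37 C, 5% CO2. Read-out: CellTiter-Glo luminescence after 10 min RT.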
Assay [3] in a line: Viability qHTS for spleen associated tyrosine kinase inhibitor (SYKi) drug resistant MV4-11 cells (AID 1963824). Note: nearly all actives have a fitted effect of over 35% in size. Note: potency is the fitted concentration of half-maximal effect. Put shortly: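 SYK-inhibitor-resistant MV4-11 AML cells were seeded at 500 per well onto compound and cultured 72 hours (37 °C, 5% CO2). CellTiter-Glo was then added, and after 10 min at room temperature, luminescence gave viability.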

Cytochrome P450 3A7 (Homo sapiens), sequence (P24462 whole entry, looked up): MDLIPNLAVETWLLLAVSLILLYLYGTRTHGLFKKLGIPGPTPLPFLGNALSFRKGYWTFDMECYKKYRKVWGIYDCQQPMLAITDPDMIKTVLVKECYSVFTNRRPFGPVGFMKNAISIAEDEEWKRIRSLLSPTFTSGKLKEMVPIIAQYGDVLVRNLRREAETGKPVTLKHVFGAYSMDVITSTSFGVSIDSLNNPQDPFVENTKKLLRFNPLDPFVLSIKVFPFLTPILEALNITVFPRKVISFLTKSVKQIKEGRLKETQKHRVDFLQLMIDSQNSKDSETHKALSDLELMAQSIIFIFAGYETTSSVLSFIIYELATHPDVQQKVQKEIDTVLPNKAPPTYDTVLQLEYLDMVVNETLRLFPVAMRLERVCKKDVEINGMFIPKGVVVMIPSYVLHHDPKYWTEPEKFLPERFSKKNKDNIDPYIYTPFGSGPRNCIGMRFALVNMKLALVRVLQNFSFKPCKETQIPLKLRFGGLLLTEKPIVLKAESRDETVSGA

As for `COc1cc(N2CCOCC2)ccc1Nc1ncc(Cl)c(Nc2ccccc2NS(C)(=O)=O)n1`, in assay [1], the Potency entry was “inactive”. For the same molecule, the Potency in assay [2] was 103 nM (active); in assay [3], 206 nM (active).

With `CCCCCCCCCCCCCCCCN`, the Potency result in assay [1], in assay [2] and in assay [3] was “inactive” throughout.

In the case of `Cc1cn(C[C@H](N)C(=O)O)c(=O)n(Cc2ccsc2C(=O)O)c1=O`, the Potency result in assay [1], in assay [2] and in assay [3] was “inactive” in each case.

Take `O=C(Cn1c2ccccc2c2nc3n(c(=O)c21)CCS3)N1CCCC1`: the Potency entry in assay [1], in assay [2] and in assay [3] was “inactive” each time.

On to `Cc1ccnn1-c1ccc(C(=O)N2CCN(S(=O)(=O)c3ccc(Cl)c(C(F)(F)F)c3)CC2)cc1`, for which the Potency result in assay [1] and in assay [2] was “inactive” each time.

Consider `Nc1nc(N)c(N=O)c(OCC2CCCCC2)n1`, for which the Potency entry in assay [1] is “inactive”. The Potency was 6.51 µM (active) and 6.61 µM (active) in assay [2]; 8.2 µM (active) and 8.33 µM (active) in assay [3].

For `O=C(Nc1cccc(C(F)(F)F)c1)Nc1ccc(Br)cc1-c1nn[nH]n1`, the Potency entry in assay [1], in assay [2] and in assay [3] was “inactive” in each case.

Consider `c1cc(OCCCN2CCCCC2)ccc1CN1CCCCC1`, for which the Potency result in assay [1], in assay [2] and in assay [3] was “inactive” throughout.

Turning to `c1cc(-c2cc(C3CCNCC3)[nH]n2)ccn1`, the Potency entry in assay [1], in assay [2] and in assay [3] was “inactive” in each case.

`COc1cc(OC)cc(OC)c1`: the Potency entry in assay [1], in assay [2] and in assay [3] was “inactive” in each case.

On to `COc1cncc(C#Cc2ccccn2)c1`, for which the Potency result in assay [1], in assay [2] and in assay [3] was “inactive” in each case.

`N[C@@H](CC(=O)N1CCn2c(nnc2C(F)(F)F)C1)Cc1[nH]nc2c(F)c(F)ccc12`: the Potency entry in assay [1], in assay [2] and in assay [3] was “inactive” in each case.

Take `C[C@@H](NC(=O)C(=O)c1c[nH]c2ccc([N+](=O)[O-])cc12)c1ccccc1`: the Potency result in assay [1] and in assay [2] was “inactive” each time. Further, in assay [3], the Potency is 4110 nM (active).
